USP17 block – inhibitors of human USP17 deubiquitinase. Ubiquitin carboxyl-terminal hydrolase 17-like protein 5 (Homo sapiens), A8MUK1. purified USP17, Ub-rhodamine cleavage fluorescence, 3 h. inhibition, % at 50 µM. 47,000 compounds, 6.5% hits
USP8 inh – inhibitors of human USP8 deubiquitinase; inhibition, % at 20 µM; Ubiquitin carboxyl-terminal hydrolase 8 (Homo sapiens), P40818; AID 1645853, 2021; 47,000 compounds, 4.2% hits; purified USP8, Ub-rhodamine cleavage fluorescence, 30 min
Target sequence (P40818 whole entry, looked up): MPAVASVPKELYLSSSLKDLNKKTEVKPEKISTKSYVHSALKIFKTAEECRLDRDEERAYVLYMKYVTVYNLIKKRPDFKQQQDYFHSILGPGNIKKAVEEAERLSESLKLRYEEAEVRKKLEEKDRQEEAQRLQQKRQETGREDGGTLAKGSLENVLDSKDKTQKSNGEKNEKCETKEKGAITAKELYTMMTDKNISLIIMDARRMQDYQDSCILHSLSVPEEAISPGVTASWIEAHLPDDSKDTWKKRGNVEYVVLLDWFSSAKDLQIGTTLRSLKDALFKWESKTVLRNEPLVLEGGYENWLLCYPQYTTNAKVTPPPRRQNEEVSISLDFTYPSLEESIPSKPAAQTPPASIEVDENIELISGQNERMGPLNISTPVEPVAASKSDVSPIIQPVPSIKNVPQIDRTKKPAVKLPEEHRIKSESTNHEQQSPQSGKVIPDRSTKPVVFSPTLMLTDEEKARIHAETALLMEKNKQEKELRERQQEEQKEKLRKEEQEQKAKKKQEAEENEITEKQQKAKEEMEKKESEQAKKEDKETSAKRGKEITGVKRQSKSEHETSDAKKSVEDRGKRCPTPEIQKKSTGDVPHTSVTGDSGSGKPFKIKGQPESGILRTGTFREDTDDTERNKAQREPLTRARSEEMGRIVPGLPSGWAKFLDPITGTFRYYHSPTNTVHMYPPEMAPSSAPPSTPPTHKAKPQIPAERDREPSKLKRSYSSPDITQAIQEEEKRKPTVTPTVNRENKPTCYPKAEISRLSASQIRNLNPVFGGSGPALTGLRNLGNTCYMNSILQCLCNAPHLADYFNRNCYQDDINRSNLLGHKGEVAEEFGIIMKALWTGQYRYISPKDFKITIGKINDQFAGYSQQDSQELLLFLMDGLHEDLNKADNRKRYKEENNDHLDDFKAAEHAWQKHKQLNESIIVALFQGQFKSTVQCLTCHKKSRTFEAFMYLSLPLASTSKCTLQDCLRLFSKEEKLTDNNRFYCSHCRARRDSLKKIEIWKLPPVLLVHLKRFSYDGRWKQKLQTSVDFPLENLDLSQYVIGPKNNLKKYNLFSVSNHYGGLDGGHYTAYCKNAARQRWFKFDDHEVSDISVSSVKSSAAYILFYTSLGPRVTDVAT
USP30 block – inhibitors of human USP30 deubiquitinase; inhibition, % at 25 µM; 47,000 compounds, 5.3% hits; Ubiquitin carboxyl-terminal hydrolase 30 (Homo sapiens), Q70CQ3; purified USP30, Ub-rhodamine cleavage fluorescence; AID 1645860, 2021
USP28 block – inhibitors of human USP28 deubiquitinase; Ubiquitin carboxyl-terminal hydrolase 28 (Homo sapiens), Q96RU2; purified USP28, Ub-rhodamine cleavage fluorescence, 30 min; inhibition, % at 25 µM; 47,000 compounds, 3% hits
Numbers stand for hits. Most compounds without a hit are left out; they make up all but 13% or so of the library. No stated cut-off is given here; in the data, active means inhibition above about 30%; inactive means the rest.

Screening O=C(Nc1ccncc1)c1ncoc1-c1cccc(Cl)c1 returned USP17 block inactive, USP8 inh inactive, USP30 block 66 and USP28 block inactive.
For O=C(Nc1ccc(F)cc1F)Nc1nccn(-c2cccc(F)c2)c1=O the results were USP17 block inactive, USP8 inh inactive, USP30 block inactive and USP28 block inactive.
O=C(c1cc2ccccc2o1)[C@@H]1[C@@H]2CCCN2[C@]2(C(=O)Nc3ccc(Cl)cc32)[C@@]12C(=O)Nc1ccccc12 was read as USP17 block inactive, USP8 inh inactive, USP30 block inactive and USP28 block inactive.
`CCOc1ccc(-n2nnnc2CNC(=O)NCc2ccccc2)cc1` gave USP17 block inactive, USP8 inh inactive, USP30 block inactive and USP28 block inactive.
Cc1c(-c2noc(-c3ccncc3)n2)nnn1-c1ccccc1 was read as USP17 block inactive, USP8 inh inactive, USP30 block 31 and USP28 block inactive.
`O=C(N[C@@H](Cc1ccccc1)c1nc2ccccc2[nH]1)c1ccncc1` gave USP17 block inactive, USP8 inh inactive, USP30 block inactive and USP28 block inactive.
For C[C@@]12C[C@H](c3ccccc3)N(C(=O)c3cncs3)[C@@H]1CCC[C@@H](O)[C@H]2O the results were USP17 block inactive, USP8 inh inactive, USP30 block inactive and USP28 block inactive.
For Cc1cc(NC(=O)c2ccc(C(F)(F)F)cc2)no1 the results were USP17 block inactive, USP8 inh inactive, USP30 block 40 and USP28 block inactive.
Screening O=C(Nc1ccccc1-c1nc(-c2ccccn2)no1)c1cc(Cl)ccc1Cl returned USP17 block 56, USP8 inh 83, USP30 block 60 and USP28 block 44.
Screening COc1ccc(CCNc2nc3c(-c4ccccc4)nnn3c3ccccc23)cc1OC returned USP17 block inactive, USP8 inh 44, USP30 block inactive and USP28 block inactive.
`CC(C)Cc1nc2sc3c(SCC(=O)Nc4ccc(Cl)cc4)ncnc3c2c2c1CCC2` gave USP17 block inactive, USP8 inh inactive, USP30 block inactive and USP28 block inactive.
`Fc1ccc(CNc2cc(-n3ccnc3)ncn2)c(F)c1` gave USP17 block inactive, USP8 inh inactive, USP30 block inactive and USP28 block inactive.
COc1ccc(NS(=O)(=O)c2ccc(OC)c(NC(=O)c3ccc(OC)cc3)c2)cc1 was read as USP17 block inactive, USP8 inh inactive, USP30 block inactive and USP28 block inactive.
CCn1cc2c(n1)c(=O)n(Cc1ccccc1)c(=O)n2CC(=O)Nc1ccc(C(C)C)cc1 was read as USP17 block 40.2, USP8 inh 71.2, USP30 block inactive and USP28 block inactive.
Screening O=C(Nc1ccc(N2CCCCC2)cc1)c1cccc(N2C(=O)CCS2(=O)=O)c1 returned USP17 block inactive, USP8 inh 43, USP30 block inactive and USP28 block inactive.
For O=C(c1cccc2nsnc12)N1CCN(c2nc(-c3ccccc3)ns2)CC1 the results were USP17 block inactive, USP8 inh inactive, USP30 block inactive and USP28 block inactive.
Screening Cc1ccc(O)c(C(=O)c2cc(C#N)c(=O)n(-c3cccc(Cl)c3Cl)c2)c1 returned USP17 block inactive, USP8 inh inactive, USP30 block inactive and USP28 block inactive.
Screening O=C1CC(c2nc3ccccc3n2Cc2ccccc2)CN1Cc1ccccc1 (stereo unspecified) returned USP17 block inactive, USP8 inh inactive, USP30 block inactive and USP28 block inactive.
CSc1cccc(NC(=O)C2Cc3ccccc3CN2C(=O)c2ccco2)c1 (stereo unspecified) was read as USP17 block 31, USP8 inh inactive, USP30 block inactive and USP28 block inactive.
For CCn1c(SCC(=O)Nc2ccc(C)cc2)nnc1-c1cnccn1 the results were USP17 block inactive, USP8 inh inactive, USP30 block inactive and USP28 block inactive.
`O=C(O)COc1ccc2c(c1)O/C(=C\c1cccc(F)c1)C2=O` gave USP17 block inactive, USP8 inh inactive, USP30 block inactive and USP28 block inactive.
`Cc1ccccc1CNC(=O)CN1C(=O)C2CCCN2C(=O)c2cccc(C)c21` (stereo unspecified) gave USP17 block inactive, USP8 inh inactive, USP30 block 36.8 and USP28 block inactive.
Screening O=C(COc1ccc([N+](=O)[O-])cc1)c1c[nH]c2ccccc12 returned USP17 block inactive, USP8 inh inactive, USP30 block inactive and USP28 block inactive.
`O=c1[nH]c(C2CCN(S(=O)(=O)c3ccc(S(=O)(=O)N4CCOCC4)cc3)CC2)nc2c1nnn2Cc1cccc(F)c1` gave USP17 block inactive, USP8 inh inactive, USP30 block inactive and USP28 block inactive.

Screening data deposited in PubChem BioAssay by Buhrlage Lab, Dana-Farber Cancer Institute and Novartis Institutes for BioMedical Research (Cambridge, Mass).
